This is an account of results in PubChem BioAssay.

The nature of test [1]: reduced mouse 2C T cell binding to pMHC/ICAM-1 vesicles – MLPCN validation set, flow cytometry, LFA-1/ICAM-1 modulator project, pilot screen (AID 2523;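 active = response below a set limit, under 55% cells CD8-positive and vesicle-bound, and CD8 cells' 90th-percentile brightness under 279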;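 for vesicle binding response: mean PE anti-B7-1 fluorescence of CD8+ cells relative to row control; 100% = QL9-loaded vesicles with DMSO vehicle in the same plate row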). The following applies: 2C mouse CD8+ T cells, at 7 µM, stronger effect = lower value; double positive events: measured here: CD8+/vesicle+ event percentage.
The target in test [2] is Integrin beta-1 (Homo sapiens) + Integrin alpha-4 (Homo sapiens) (UniProt P13612+P05556). As to the kind of experiment: alpha4beta1 integrin LIBS antibody binding reduction – U937 cells, HUTS-21 mAb, flow cytometry, validation set, VLA-4 allosteric modulator project, pilot screen (AID 2674;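 active = inhibition above 50%, about 3 SD of the validation set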;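 note: antibody binding induced by the VLA-4 ligand LDV present at three times its Kd; 0% = LDV ligand with antibody and no compound and 100% = antibody without LDV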). The following applies: HUTS-21 LIBS mAb binding, at 6.7 µM, stronger effect = higher value, binding induced by LDV ligand.

The nature of test [3]: calorie-restriction mimetic ROS inhibitors, yeast – validation compound set, pilot screen (AID 2706;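 active = superoxide response below 65% of plate, a cut near 3 SD across the whole screen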;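 note: yeast exposed to compound for one week at 30 degrees C before staining; 100% = mean of all compound wells on the same plate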). Conditions: S. cerevisiae aging, superoxide DHE fluorescence; at 10 µM, stronger effect = lower value.
In test [4] the target is Beta-adrenergic receptor kinase 1 (Homo sapiens) (UniProt P25098). Put plainly: GRK2 binders displacing RNA aptamer, biochemical, validation, human GRK2, bead flow cytometry (AID 488806;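 active = aptamer binding inhibition above 30%, about 3 SD of noise from non-fluorescent compounds; inactive = inhibition at or below 30%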). The following applies: bead-bound GRK2, FAM-aptamer displacement, at 10 µM, stronger effect = higher value.
The target of test [5] is Beta-2 adrenergic receptor (Homo sapiens) (UniProt P07550). Put plainly: agonist-induced loss of surface beta2AR – cell-based, FAP fluorogen, flow cytometry, validation set, pilot screen (AID 504459;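 active = percent response above 42, roughly 3 SD of non-fluorescent test compounds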;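 note: agonist-driven loss of surface beta2AR via internalization measured by FAP dye flow cytometry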). Conditions: Am2.2-beta2AR cells, at 10 µM, stronger effect = higher value.
Test [6] addresses AP-2 complex subunit beta (Homo sapiens) (UniProt P63010). As to the kind of experiment: beta-arrestin/AP2 interaction blockers – biochemical, validation set, GST-AP2 beads, flow cytometry, pilot screen (AID 504541;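 active = inhibition above 54%, about 3 SD of non-fluorescent compounds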;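 note: AP2 carries R879A mutation and is captured from E. coli lysate; bead-bound FITC arrestin peptide fluorescence measuring arrestin peptide binding to AP2; 0% = DMSO wells and 100% = excess unlabeled arrestin peptide control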). The following applies: FITC arrestin peptide, at 10 µM, stronger effect = higher value, AP2 beta2 appendage fragment, R879A mutant.
Test [7] in a line: cytosolic pH regulators acting via V-ATPase – S. cerevisiae, pHLuorin, HTS validation (AID 504600; in the data active = response above about 15%;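 note: plate controls were DMSO for no effect and reference compound for full effect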). The following applies: V-ATPase proton transport, at 10 µM, stronger effect = higher value.
The subject of test [8] is anti-desmoglein-3 scFv antibody binding to human DSG3. As to the kind of experiment: blockers of pathogenic pemphigus antibody–desmoglein-3 binding – biochemical, validation compound set, bead-based, flow cytometry, pilot screen (AID 588368;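 active = binding below the plate cutoff, the plate median minus 3 SD, with a reading above zero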;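 note: signal is the median channel fluorescence of bead-bound GFP antibody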). The following applies: Protein G beads, DSG3-Fc, scFv-GFP binding, at 10 µM, stronger effect = lower value.
Test [9] in a line: Nile Red efflux blockade in pump-expressing yeast – validation compound set, multiplex, phenotypic, pilot screen (AID 588506).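 Note: Nile Red retained in cells so higher fluorescence means more efflux inhibition; 0 = negative control wells and 1 = enniatin B 25 µM full block.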 Conditions: S. cerevisiae pump-expressing triplex, Nile Red efflux flow cytometry; at 10 µM; stronger effect = higher value; the pumps come from Candida albicans.
Test [10] deals with ATP-binding cassette sub-family B member 6 (Homo sapiens) (UniProt Q9NP58). As to the kind of experiment: blockers of ABCB6-driven porphyrin uptake – K562-ABCB6 cells, flow cytometry, validation set, pilot screen (AID 588550;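 active = inhibition above the screen-wide mean plus 3 SD, about 51%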;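 note: 0% = DMSO wells and 100% = benzethonium chloride 70 µM positive control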). The following applies: K562-ABCB6 porphyrin accumulation, 1 h, at 10 µM, stronger effect = higher value.
Test [11] in a line: AML differentiation inducers, ER-HoxA9 marrow cells – cell-based, GFP/MAC1 double positive, flow cytometry, validation set, primary screen (AID 588685;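 active = differentiation response of at least 50%, scaled between solvent and reference control, from cells with both markers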;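 note: compound exposure lasts four days before antibody staining and flow analysis; 0% = DMSO wells and 100% = 5 µM fulvestrant positive control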). The following applies: stronger effect = higher value, normalized: vehicle 0, fulvestrant 100.

SMILES strings stand for the structures. Activity calls are given as the source filed them.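 Rule for the calls, unless noted: active = efflux inhibition above 0.42, the validation set average plus 4 SD; inconclusive = no clear call, values can overlap the other calls; inactive = the rest.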

Chain of Integrin beta-1 (Homo sapiens) + Integrin alpha-4 (Homo sapiens) (P05556 whole entry, looked up): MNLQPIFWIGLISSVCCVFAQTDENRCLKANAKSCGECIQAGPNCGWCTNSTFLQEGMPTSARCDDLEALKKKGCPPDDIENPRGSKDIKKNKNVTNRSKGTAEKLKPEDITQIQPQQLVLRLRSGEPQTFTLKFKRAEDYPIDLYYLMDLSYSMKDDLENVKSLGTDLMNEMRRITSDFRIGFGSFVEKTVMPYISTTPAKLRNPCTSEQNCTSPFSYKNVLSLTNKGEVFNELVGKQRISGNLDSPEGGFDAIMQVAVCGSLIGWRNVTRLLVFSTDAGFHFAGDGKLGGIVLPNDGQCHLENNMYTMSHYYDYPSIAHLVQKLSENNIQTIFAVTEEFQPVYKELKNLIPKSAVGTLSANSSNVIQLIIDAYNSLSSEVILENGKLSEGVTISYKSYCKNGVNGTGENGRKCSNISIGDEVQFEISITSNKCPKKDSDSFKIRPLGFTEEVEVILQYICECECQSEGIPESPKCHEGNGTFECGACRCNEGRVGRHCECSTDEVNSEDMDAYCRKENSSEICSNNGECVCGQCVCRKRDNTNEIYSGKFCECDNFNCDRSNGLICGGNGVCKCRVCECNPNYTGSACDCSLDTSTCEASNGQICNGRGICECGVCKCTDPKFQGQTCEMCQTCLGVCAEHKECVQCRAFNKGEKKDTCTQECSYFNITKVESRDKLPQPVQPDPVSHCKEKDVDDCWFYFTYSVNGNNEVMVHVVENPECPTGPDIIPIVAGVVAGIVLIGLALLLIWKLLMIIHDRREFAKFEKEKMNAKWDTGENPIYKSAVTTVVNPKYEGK
Chain of Integrin beta-1 (Homo sapiens) + Integrin alpha-4 (Homo sapiens) (P13612 whole entry, looked up): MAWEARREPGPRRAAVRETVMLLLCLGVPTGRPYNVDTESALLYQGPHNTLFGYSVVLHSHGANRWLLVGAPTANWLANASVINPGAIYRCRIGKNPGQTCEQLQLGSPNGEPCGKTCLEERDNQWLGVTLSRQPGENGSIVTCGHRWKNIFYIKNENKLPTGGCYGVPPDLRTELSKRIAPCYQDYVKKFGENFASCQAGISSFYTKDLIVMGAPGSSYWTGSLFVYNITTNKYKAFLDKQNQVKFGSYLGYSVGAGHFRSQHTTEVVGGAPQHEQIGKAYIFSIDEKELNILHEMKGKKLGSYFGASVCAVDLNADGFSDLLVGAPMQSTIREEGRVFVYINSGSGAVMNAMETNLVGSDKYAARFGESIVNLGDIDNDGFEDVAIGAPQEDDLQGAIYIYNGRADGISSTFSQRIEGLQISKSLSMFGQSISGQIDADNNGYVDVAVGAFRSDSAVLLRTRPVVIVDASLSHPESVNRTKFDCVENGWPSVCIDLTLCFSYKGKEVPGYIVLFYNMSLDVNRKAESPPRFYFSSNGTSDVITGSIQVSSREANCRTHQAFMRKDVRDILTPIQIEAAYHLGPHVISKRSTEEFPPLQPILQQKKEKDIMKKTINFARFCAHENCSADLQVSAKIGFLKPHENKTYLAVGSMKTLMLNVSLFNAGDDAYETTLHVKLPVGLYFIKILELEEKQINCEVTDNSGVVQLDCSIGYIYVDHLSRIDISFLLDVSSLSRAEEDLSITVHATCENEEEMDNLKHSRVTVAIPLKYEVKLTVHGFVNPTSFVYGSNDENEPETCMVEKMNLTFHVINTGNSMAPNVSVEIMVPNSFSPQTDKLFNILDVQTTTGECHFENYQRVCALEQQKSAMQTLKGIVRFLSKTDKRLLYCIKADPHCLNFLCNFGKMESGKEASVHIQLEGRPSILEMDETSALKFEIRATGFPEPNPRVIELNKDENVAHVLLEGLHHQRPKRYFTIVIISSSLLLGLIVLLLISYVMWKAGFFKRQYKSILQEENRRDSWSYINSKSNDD
Chain of Beta-2 adrenergic receptor (Homo sapiens) (P07550 whole entry, looked up): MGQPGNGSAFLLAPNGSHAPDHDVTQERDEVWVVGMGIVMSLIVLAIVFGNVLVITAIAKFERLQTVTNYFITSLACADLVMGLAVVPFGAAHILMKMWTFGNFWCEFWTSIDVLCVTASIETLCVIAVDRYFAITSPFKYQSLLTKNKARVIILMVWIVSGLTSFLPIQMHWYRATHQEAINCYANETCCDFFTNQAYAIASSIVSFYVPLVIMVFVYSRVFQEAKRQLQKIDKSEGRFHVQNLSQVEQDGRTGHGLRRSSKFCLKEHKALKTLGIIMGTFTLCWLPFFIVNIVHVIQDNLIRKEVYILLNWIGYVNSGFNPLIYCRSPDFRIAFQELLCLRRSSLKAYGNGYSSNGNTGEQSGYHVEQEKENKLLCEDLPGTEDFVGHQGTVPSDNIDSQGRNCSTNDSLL
Chain of AP-2 complex subunit beta (Homo sapiens) (P63010 whole entry, looked up, the tested form may be a part, one chain of several): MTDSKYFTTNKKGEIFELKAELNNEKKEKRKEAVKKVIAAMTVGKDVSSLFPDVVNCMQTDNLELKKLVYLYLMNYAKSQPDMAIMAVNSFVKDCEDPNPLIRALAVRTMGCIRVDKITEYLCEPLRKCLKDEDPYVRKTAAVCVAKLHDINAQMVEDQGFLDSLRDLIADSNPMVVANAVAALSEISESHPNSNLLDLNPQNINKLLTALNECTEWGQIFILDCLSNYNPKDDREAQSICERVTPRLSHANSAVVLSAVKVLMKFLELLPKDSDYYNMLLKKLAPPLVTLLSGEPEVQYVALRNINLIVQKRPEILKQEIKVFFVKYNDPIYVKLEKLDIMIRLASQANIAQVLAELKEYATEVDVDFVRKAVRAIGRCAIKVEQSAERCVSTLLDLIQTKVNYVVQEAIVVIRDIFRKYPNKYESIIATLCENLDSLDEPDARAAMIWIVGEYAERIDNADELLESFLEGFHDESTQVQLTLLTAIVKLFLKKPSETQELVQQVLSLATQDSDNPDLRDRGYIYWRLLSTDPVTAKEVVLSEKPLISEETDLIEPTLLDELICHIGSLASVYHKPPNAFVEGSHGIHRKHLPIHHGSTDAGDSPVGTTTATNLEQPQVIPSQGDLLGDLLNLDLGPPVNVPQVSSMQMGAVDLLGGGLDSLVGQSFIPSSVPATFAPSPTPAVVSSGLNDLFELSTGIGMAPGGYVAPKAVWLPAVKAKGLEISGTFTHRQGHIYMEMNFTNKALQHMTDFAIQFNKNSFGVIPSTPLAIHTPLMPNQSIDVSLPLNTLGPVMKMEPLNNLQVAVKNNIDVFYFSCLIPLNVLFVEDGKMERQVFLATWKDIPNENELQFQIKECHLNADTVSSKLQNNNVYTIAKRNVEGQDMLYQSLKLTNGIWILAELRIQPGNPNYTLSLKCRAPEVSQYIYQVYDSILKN
Chain of Beta-adrenergic receptor kinase 1 (Homo sapiens) (P25098 whole entry, looked up): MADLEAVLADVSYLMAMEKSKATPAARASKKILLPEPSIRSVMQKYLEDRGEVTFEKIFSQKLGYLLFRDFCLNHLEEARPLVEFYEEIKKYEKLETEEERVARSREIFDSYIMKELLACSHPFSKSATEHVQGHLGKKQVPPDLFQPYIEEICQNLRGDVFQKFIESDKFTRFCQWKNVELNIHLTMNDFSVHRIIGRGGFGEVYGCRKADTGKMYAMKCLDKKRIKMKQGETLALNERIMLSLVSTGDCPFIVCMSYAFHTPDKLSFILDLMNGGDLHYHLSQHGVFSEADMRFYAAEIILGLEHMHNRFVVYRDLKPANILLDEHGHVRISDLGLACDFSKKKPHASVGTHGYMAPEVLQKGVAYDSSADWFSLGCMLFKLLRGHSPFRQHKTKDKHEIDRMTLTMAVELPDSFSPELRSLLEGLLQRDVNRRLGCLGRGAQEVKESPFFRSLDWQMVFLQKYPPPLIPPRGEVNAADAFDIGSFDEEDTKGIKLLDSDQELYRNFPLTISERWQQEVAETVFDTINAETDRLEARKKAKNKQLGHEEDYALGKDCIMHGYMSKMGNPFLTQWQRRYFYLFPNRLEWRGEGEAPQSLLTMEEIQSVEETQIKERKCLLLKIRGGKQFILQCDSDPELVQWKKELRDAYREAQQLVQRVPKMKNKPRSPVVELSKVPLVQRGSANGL
Chain of ATP-binding cassette sub-family B member 6 (Homo sapiens) (Q9NP58 whole entry, looked up): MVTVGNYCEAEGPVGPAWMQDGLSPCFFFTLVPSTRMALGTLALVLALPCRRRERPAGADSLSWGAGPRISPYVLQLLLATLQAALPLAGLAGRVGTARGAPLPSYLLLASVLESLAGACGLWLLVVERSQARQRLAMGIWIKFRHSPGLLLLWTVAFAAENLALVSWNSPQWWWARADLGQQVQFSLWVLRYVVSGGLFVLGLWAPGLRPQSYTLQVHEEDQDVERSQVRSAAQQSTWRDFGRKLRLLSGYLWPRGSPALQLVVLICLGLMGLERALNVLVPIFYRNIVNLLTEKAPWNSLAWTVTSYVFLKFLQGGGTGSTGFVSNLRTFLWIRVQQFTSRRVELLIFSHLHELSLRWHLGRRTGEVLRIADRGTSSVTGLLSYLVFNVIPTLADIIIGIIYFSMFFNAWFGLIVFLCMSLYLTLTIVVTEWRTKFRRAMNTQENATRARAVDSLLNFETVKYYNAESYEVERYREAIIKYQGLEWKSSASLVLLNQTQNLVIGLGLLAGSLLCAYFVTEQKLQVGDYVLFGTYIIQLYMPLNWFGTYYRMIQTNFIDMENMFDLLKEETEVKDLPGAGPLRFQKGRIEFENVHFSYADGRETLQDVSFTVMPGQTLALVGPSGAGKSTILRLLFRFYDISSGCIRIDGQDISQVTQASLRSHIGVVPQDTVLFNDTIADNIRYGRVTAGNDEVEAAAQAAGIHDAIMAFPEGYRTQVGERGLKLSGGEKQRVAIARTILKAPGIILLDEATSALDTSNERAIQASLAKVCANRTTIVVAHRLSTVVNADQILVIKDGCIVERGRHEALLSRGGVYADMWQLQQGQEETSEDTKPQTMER

Turning to `COc1cc([C@@H]2c3cc4c(cc3[C@H](O)[C@H]3COC(=O)[C@H]23)OCO4)cc(OC)c1OC`, in [1], the double positive events came out at 63.2%. The vesicle binding response in test [1] is 180% (inactive). The inhibition in test [2] is 38.9% (inactive); in [6], -1.6% (inactive); in test [10], 7% (inactive). In test [3], the superoxide response (% of plate) is 99.1% (inactive). Moreover, the aptamer binding inhibition in test [4] was 7% (inactive). Moreover, the results for the response in [5] and in test [7] were 22.7% (inactive) and 21% (active), respectively. Moreover, in [8], the binding (% of control) is 102% (inactive). For the same compound, the efflux inhibition (fraction of control) in [9] was -0.13 (inactive). Also, the differentiation response in test [11] is -0.06% (inactive).

As to `C[C@H](NC(=O)Nc1ccccc1F)C(=O)O`, the double positive events in test [1] amounted to 66%. For the same compound, the vesicle binding response in test [1] was 272% (inactive). Besides, the values for the inhibition in [2], in [6] and in test [10] were -12.7% (inactive), -4.89% (inactive) and 7% (inactive), respectively. Also, in [3], the superoxide response (% of plate) is 106% (inactive). The aptamer binding inhibition in [4] is 6% (inactive). In addition, the figures for the response in test [5] and in [7] were -5.56% (inactive) and -9.72% (inactive), respectively. In test [8], the binding (% of control) was 101% (inactive). Further, the efflux inhibition (fraction of control) in test [9] was -0.24 (inactive). In addition, in test [11], the differentiation response is -10.4% (inactive).

Compound `O=C1CCCCCN1Cc1ccccc1` registered a double positive events in [1] of 62.4%. For the same compound, the vesicle binding response in test [1] was 208% (inactive). For the same compound, the values for the inhibition in test [2], in test [6] and in test [10] were 3.67% (inactive), -4.78% (inactive) and 5% (inactive), respectively. Further, the superoxide response (% of plate) in [3] is 97.2% (inactive). Moreover, the aptamer binding inhibition in [4] is 7% (inactive). Further, the response was -1.56% (inactive) in test [5] and 5.84% (inactive) in [7]. Also, in test [8], the binding (% of control) is 101% (inactive). In addition, the efflux inhibition (fraction of control) in test [9] is -0.24 (inactive). Further, the differentiation response in test [11] was 8.8% (inactive).

In test [1], `O=C(OCCN1CCCC1)C1(c2ccccc2)CCCC1` came in with a double positive events of 65.8%. For the same compound, the vesicle binding response in [1] was 226% (inactive). Further, the inhibition in [2] was -4.52% (inactive); in [6], -5.26% (inactive); in test [10], -8% (inactive). Also, the superoxide response (% of plate) in test [3] is 86.5% (inactive). In addition, in test [4], the aptamer binding inhibition was 1% (inactive). Besides, the response is 1.23% (inactive) in test [5] and 1.69% (inactive) in test [7]. Also, the binding (% of control) in test [8] was 97% (inactive). For the same compound, the efflux inhibition (fraction of control) in [9] was -0.06 (inactive). In test [11], the differentiation response is -7.2% (inactive).

In test [1], `O=C(c1cc2cc(Br)ccc2o1)N1CCCCC1` registered a double positive events of 63.8%. Moreover, the vesicle binding response in [1] was 320% (inactive). Moreover, the inhibition was 10.5% (inactive) in [2], -1.81% (inactive) in test [6] and 6% (inactive) in test [10]. Moreover, the superoxide response (% of plate) in test [3] is 86.2% (inactive). Moreover, in test [4], the aptamer binding inhibition was -4% (inactive). For the same compound, the response in test [5] was -13.7% (inactive); in [7] it was -0.39% (inactive). For the same compound, the binding (% of control) in test [8] was 73.3% (active). Moreover, the efflux inhibition (fraction of control) in [9] was 0.05 (inactive). Further, the differentiation response in [11] was 4% (inactive).

Take `O=C(c1ccc([N+](=O)[O-])cc1)N1CCSC1c1ccccc1Cl` (centres undefined): in [1], the double positive events came out at 77.4%. Also, the vesicle binding response in [1] is 441% (inactive). Besides, the figures for the inhibition in [2], in test [6] and in test [10] were -9.98% (inactive), -8.18% (inactive) and 5% (inactive), respectively. The superoxide response (% of plate) in test [3] is 91% (inactive). For the same compound, in test [4], the aptamer binding inhibition was 4% (inactive). The response is -12.5% (inactive) in [5] and -2.22% (inactive) in test [7]. The binding (% of control) in test [8] was 101% (inactive). Further, in test [9], the efflux inhibition (fraction of control) is -0.1 (inactive). Besides, the differentiation response in [11] was 0.8% (inactive).

Consider `COc1ccc(C(=O)Nc2ccc(OC)c([N+](=O)[O-])c2)cc1Br`, for which the double positive events in test [1] turned out to be 59%. Also, the vesicle binding response in test [1] is 113% (inactive). The inhibition in test [2] was 4.27% (inactive); in test [6], 7.87% (inactive); in test [10], 2% (inactive). The superoxide response (% of plate) in test [3] was 92.1% (inactive). In addition, in test [4], the aptamer binding inhibition is -1% (inactive). For the same compound, the response in [5] is 8.89% (inactive); in [7], 4.22% (inactive). Besides, the binding (% of control) in [8] was 83.4% (inactive). Also, the efflux inhibition (fraction of control) in test [9] was -0.175 (inactive). Moreover, the differentiation response in [11] was -10.4% (inactive).
